The source of these data is PubChem BioAssay.

Each structure is given as a SMILES string.

One assay can be described thus: Primary imaging screen for DUSP6 inhibitors that restore phospho-Erk in transfected HeLa cells, chemical complementation (AID 609). The following applies: HeLa MKP-3 transfected, phospho-Erk imaging KS statistic; measured here: cell density z-score; at 10 µM; cells stimulated with TPA for 15 min.
Molecule `Cc1ccc(N(CN2C(=O)C3CC=CCC3C2=O)C(=O)c2ccco2)cc1Cl` (stereo not given) came in with a z-score of 0.823.

Consider `O=c1[nH]cnc2c1cnn2Cc1ccccc1`, for which the z-score is 0.233.

Consider `COC(=O)C(NC(C)=O)(Nc1ccc(Br)cn1)C(F)(F)F` (stereo not given), for which the z-score is -1.18.

Turning to `COC(=O)/C=c1/s/c(=C(/C#N)C(=O)N2CCCCC2)n(-c2ccccc2)c1=O`, the z-score was -0.699.

On to `O=c1c2sc3nc(N4CCOCC4)c4c(c3c2ncn1Cc1ccco1)CCCC4`, for which the z-score was -0.769.

In turn, `COc1ccc(CC(=O)n2c(CC#N)nc3ccccc32)cc1OC` gave a z-score of -0.393.

`CCN(CC)CCN1C(=O)C(O)=C(C(=O)c2cc3ccccc3o2)C1c1cccnc1` (stereo not given): the z-score is -0.472.

`COc1ccc(CSc2nnc3n(C)c(=O)c4c5c(sc4n23)CCCC5)cc1` displayed a z-score of 0.888.

In the case of `CC(NC(=O)Nc1cccnc1)(C(F)(F)F)C(F)(F)F`, the z-score was 0.533.

Turning to `CCOC(=O)CSc1nnc(C)c(=O)[nH]1`, the z-score is -0.66.

Consider `O=S(=O)(/C=C/c1ccccc1)Nc1ccc2c(c1)OCO2`, for which the z-score was found to be 0.539.

Consider `Cn1c(=O)c2c3c(sc2n2c(SCC(=O)c4ccccc4)nnc12)COC(C)(C)C3`, for which the z-score amounted to 0.653.

Turning to `COc1cccc(C2C(C(=O)c3sc(C)nc3C)=C(O)C(=O)N2CCN2CCOCC2)c1OC` (stereo not given), the z-score was -0.517.

Take `NC(=O)C1CCN(C2OC(=O)c3ccccc32)CC1` (stereo not given): the z-score was determined as 0.349.

With `CCCCOC(=O)c1[nH]c(C)c(C(=O)OC)c1C`, the z-score turned out to be 0.82.

Consider `CCSc1nnc(NC(=O)C(C)(C(F)(F)F)C(F)(F)F)s1`, for which the z-score was -1.16.

Consider `Cc1ccc(N2C(=O)CC3(CC4C=CC3C4)C2=O)cc1` (stereo not given), for which the z-score came to 1.62.

`Cn1c(NCC(O)c2ccccc2)nc2c1c(=O)n(Cc1ccc(Cl)cc1)c(=O)n2C` (stereo not given) had a z-score of -0.206.

For `N#Cc1nc(-c2ccc(F)cc2)oc1N1CCCC1`, the z-score came out at 1.01.

In turn, `COC(=O)/C(C#N)=C1/SC=C(C)N1c1ccccc1` came in with a z-score of -0.0327.

The molecule `COc1ccc2nc(/N=C(\N)NC(=O)C(C)(C)C)nc(C)c2c1` returned a z-score of 0.367.

For `O=C(NCCCNCc1ccccc1)/C(=N\O)c1ccccc1`, the z-score was -0.176.

Still in this assay, the particulars now being: HeLa MKP-3 transfected, phospho-Erk imaging KS statistic; measured here: nuclear c-Myc green intensity z-score; at 10 µM; cells stimulated with TPA for 15 min.
The molecule `COc1cccc(C(=O)OC2CCCN(C)C2)c1` (stereo not given) showed a z-score of 1.21.

Take `FC(F)(F)c1cccc(N2CCc3cn[nH]c32)c1`: the z-score was found to be 0.954.

`Cc1cc(=O)oc(C)c1C(=O)NCCC1=CCCCC1` showed a z-score of 1.4.

With `COCCNC(=O)C(C#N)c1nc2ccccc2nc1N1CCN(Cc2ccc3c(c2)OCO3)CC1` (stereo not given), the z-score is 1.08.

For the molecule `Cc1cc(CC(=O)O)c(C)cc1CC(=O)O`, the z-score came to 1.92.

Regarding `Nc1nc2n(n1)C(c1cccs1)CC(c1ccc(F)cc1)N2` (stereo not given), the z-score is 0.295.

As for `CCOC(=O)C1=Nc2ccccc2C1=[N+]=[N-]`, the z-score was found to be 0.636.

`CCc1nc2c(sc3nc(N4CCOCC4)c4c(c32)CC(C)(C)OC4)c(=O)o1` showed a z-score of 0.948.

As to `CC(=O)/C(C#N)=C1\NC(=O)C(Cc2ccccc2Cl)S1` (stereo not given), the z-score is -0.162.

As for `COC(=O)/C=c1/s/c(=C(\C#N)C(=O)NCc2ccco2)n(-c2ccccc2)c1=O`, the z-score was -0.55.

`O=C(NCCCN1CCOCC1)C1(c2ccccc2)CCOCC1` yielded a z-score of 1.09.

For the molecule `CCN(CC)CCN1C(=O)C(=O)/C(=C(/O)c2c(C)[nH]c(C(=O)OC)c2C)C1c1ccccc1` (stereo not given), the z-score stood at 0.96.

`Cc1ccc(S(=O)(=O)c2cc3c(=O)n4cccc(C)c4nc3n(CC3CCCO3)c2=N)cc1` (stereo not given) registered a z-score of 0.519.

In turn, `COC(=O)C(NC(=O)c1ccco1)(Nc1nc(C)cs1)C(F)(F)F` (stereo not given) showed a z-score of 0.248.

As for `CC(=O)C1=C(O)C(=O)N(c2ccc(Br)cn2)C1c1ccccc1F` (stereo not given), the z-score is -1.7.

For `Cc1ccc(S(=O)(=O)N(CC(O)CN2CCOCC2)c2cc(Cl)ccc2Cl)cc1` (stereo not given), the z-score turned out to be 1.14.

`CCNC(=O)COn1c(SCC(=O)NCC)nc2ccccc2c1=O` registered a z-score of 0.056.

As for `CCCOc1cccc(C2/C(=C(/O)c3ccc(F)cc3)C(=O)C(=O)N2CCN(C)C)c1` (stereo not given), the z-score is -1.18.

In turn, `Cc1ccc(N(CN2C(=O)C3CC=CCC3C2=O)C(=O)c2ccco2)cc1Cl` (stereo not given) registered a z-score of -0.172.

Take `O=c1[nH]cnc2c1cnn2Cc1ccccc1`: the z-score was -0.586.

On to `COC(=O)C(NC(C)=O)(Nc1ccc(Br)cn1)C(F)(F)F` (stereo not given), for which the z-score came out at 0.658.

In turn, `COC(=O)/C=c1/s/c(=C(/C#N)C(=O)N2CCCCC2)n(-c2ccccc2)c1=O` displayed a z-score of 0.059.

In the case of `O=c1c2sc3nc(N4CCOCC4)c4c(c3c2ncn1Cc1ccco1)CCCC4`, the z-score was -0.213.

The molecule `COc1ccc(CC(=O)n2c(CC#N)nc3ccccc32)cc1OC` gave a z-score of -2.03.

In the case of `CCN(CC)CCN1C(=O)C(O)=C(C(=O)c2cc3ccccc3o2)C1c1cccnc1` (stereo not given), the z-score was -0.722.

In turn, `COc1ccc(CSc2nnc3n(C)c(=O)c4c5c(sc4n23)CCCC5)cc1` displayed a z-score of -0.948.

Take `CC(NC(=O)Nc1cccnc1)(C(F)(F)F)C(F)(F)F`: the z-score was -0.524.

In the case of `CCOC(=O)CSc1nnc(C)c(=O)[nH]1`, the z-score was determined as 0.692.
